SMARCA2 activ: SMARCA2 (BRM) function activators, primary screen, cell-based, luminescence, high throughput; MG213 cells, MMTV-luciferase reporter, dexamethasone, overnight; activation, % at 9.1 µM; 1% of 370,000 active; AID 652017, 2013; in the data active means activation above about 7.8%;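 further: 0% = vehicle wells and 100% = reference activator wells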
Hsp70 activator: Hsp70 transcriptional activators, primary screen, cell-based, HeLa, Hsp70 promoter luciferase, luminescence, 10 µM | activation, % at 10 µM | 0.04% of 200,000 active | HeLa Hsp70 promoter luciferase reporter; scaled: vehicle 0, proteasome-inhibitor control 100%;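 active means activation above the mean across all tested compounds plus 3 SD, cutoff set per campaign, cut at about 5.5% in these data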;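 further: 100% = MG132 at 30 µM as the positive control and 0% = DMSO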
GalR3 antag: GalR3 antagonists in HEK293 cells, primary screen, cell-based, fluorescence readout; Galanin receptor type 3 (Homo sapiens), O60755; HEK293 GalR3-CNG cAMP membrane potential fluorescence; galR3 body fused to GalR1 C-terminus; inhibition, % at 3 µM; 0.44% of 360,000 active;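 active means inhibition above the screen-wide average plus 3 SD, cut at about 13% in these data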;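 further: forskolin and galanin both at EC90 stimulate the cells; cAMP rise reported by CNG channel membrane potential dye signal; 0% = forskolin plus galanin with DMSO and 100% = forskolin alone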
Target sequence (O60755 1-299 limits assumed): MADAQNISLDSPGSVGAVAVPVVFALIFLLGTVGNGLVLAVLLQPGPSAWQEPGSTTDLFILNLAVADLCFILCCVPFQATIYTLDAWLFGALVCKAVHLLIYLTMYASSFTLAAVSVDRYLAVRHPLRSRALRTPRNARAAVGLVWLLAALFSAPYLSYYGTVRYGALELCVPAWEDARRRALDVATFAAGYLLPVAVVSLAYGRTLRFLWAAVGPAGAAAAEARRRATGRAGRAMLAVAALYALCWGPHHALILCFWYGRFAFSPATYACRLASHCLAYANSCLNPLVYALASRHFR
HIF activator: HIF pathway transcriptional activators, primary screen, cell-based, U2OS HRE-luciferase, luminescence; U2OS HRE-luciferase reporter; normalized: DMSO 0%, desferrioxamine 100%; activation, % at 7.5 µM (by protocol); 0.32% of 300,000 active; AID 1910, 2009;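 active means mean activation of at least 10% of the iron chelator positive control signal, with at least half of replicates also reaching 10%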
FXN GAA850 act: FXN promoter activators, primary screen, cell-based, luciferase luminescence, HEK293 lucGAA850; HEK293 lucGAA850 FXN promoter luciferase reporter, 24 h; percent of 10 µM SAHA response; activation, % at 6 µM; 0.56% of 360,000 active;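 active means activation above the average of all compounds screened plus 3 SD, cutoff fixed separately per campaign, cut at about 7.5% in these data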;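 further: 0% = DMSO wells and 100% = 10 µM SAHA wells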
* marks the source's active call; other numbers are inactive results; . = no result shown. This is a sample that favours compounds with a hit; in the whole collection about 2.2% have one here.

SMILES | SMARCA2 activ | Hsp70 activator | GalR3 antag | HIF activator | FXN GAA850 act
COC(=O)C1=C[C@@H](C(=O)OC)[C@@H]2C3=C(C(=O)[C@@]2(C)NC(=O)c2ccccc2)[C@H](c2ccccc2)n2c(=O)n(-c4ccccc4)c(=O)n2[C@@H]3C1 | . | . | . | -0.3 | .
CCOC(=O)C(=O)Nc1nnc(CCc2ccccc2)s1 | 7.8* | 0.2 | 0.0 | 1.4 | 0.6
COc1ccc(C(=O)N/N=C/c2cccc3cccnc23)cc1 | 0.1 | 0.0 | -1.7 | 12.4* | -1.7
Cc1ccc(-c2c(NC(=O)Nc3ccc(F)cc3)nc3ncccn23)cc1 | 1.2 | . | . | . | .
COC(=O)c1cc(-c2cc(Cl)cc(Cl)c2)c(=O)n2c1CCC2 | -0.8 | . | . | . | .
COc1ccc(-c2noc(C3CCCN(C(=O)NC4CCC(C)CC4)C3)n2)cc1 (stereo not given) | 0.8 | . | . | . | .
COc1cccc(C(=O)N(c2ccc(OC)cc2OC)C2C=CS(=O)(=O)C2)c1 (stereo not given) | -1.1 | -0.5 | -2.3 | -0.2 | 1.3
COc1cc(NC(=O)CSc2c3c(nc4ccccc24)CCC3)cc(OC)c1OC | -1.7 | -0.3 | -1.2 | 0.3 | -3.0
COc1ccc(-c2csc(COC(=O)C(C)(C)C)n2)cc1 | -1.4 | . | -7.1 | 3.4 | 1.9
CC(=O)N=c1c(C#N)cc2c(=O)n3ccccc3nc2n1Cc1ccccc1 | 8.3* | -0.4 | -9.7 | -0.2 | 1.6
COC(=O)C1=C(C)N(Cc2cccc(C(F)(F)F)c2)C(=NCC2CC2)NC1c1ccc(F)cc1 (stereo not given) | -7.3 | . | -7.8 | . | .
CN1CCc2c(sc(NC(=O)c3ccco3)c2C(N)=O)C1 | 8.0* | . | -2.1 | 1.0 | 2.1
O=C(Nc1ccccc1)Nc1ccccn1 | 5.3 | -0.1 | -6.2 | 2.5 | 0.5
Nc1nnc(-c2ccccc2F)s1 | 1.4 | -0.1 | 1.6 | 0.5 | 2.3
COc1ccc(Cn2cc(CN3[C@@H](CC(C)C)COc4cccc(F)c4S3(=O)=O)nn2)cc1 | 1.8 | . | . | . | .
C=CCn1c(SCc2ccc(F)cc2)nc2c1c(=O)[nH]c(=O)n2C | -1.8 | -0.3 | 4.4 | 0.0 | 23.3*
Cc1cccnc1Nc1nc(-c2ccccn2)cs1 | 4.7 | 0.0 | -6.9 | 181.8* | -18.1
COc1ccc(Cc2nnc(NC(=O)C(C)(C)C)s2)cc1 | -1.0 | -0.2 | 2.0 | 0.1 | 1.2
CCOC(=O)N1CCN(Cc2ccc(O)c3ncccc23)CC1 | 1.1 | -0.1 | 6.6 | 0.3 | .
COC(=O)Nc1nnc(Cc2ccc(OC)cc2)s1 | -1.2 | 0.5 | 0.0 | 39.8* | 0.5
Cc1cc(C)n(-c2nc3ccccc3c(=O)n2OCC#N)n1 | 3.3 | . | -6.6 | 14.1* | 2.7
O=c1cc(-c2ccccc2)oc2ccc(Br)cc12 | 7.8* | . | -10.2 | . | 4.6
O=C1NC(=Nc2cccc(O)c2)S/C1=C\c1cccnc1 | 7.9* | . | 0.7 | 0.2 | 0.2
OCc1ccc(N=Nc2ccccc2)cc1 | 3.3 | . | -0.1 | 10.4* | -6.2
CC(C)CC(NC(=O)c1ccccc1NC(=O)c1ccccc1)C(=O)O (stereo not given) | 2.6 | -0.1 | -4.6 | 369.3* | -1.7
SMILES | SMARCA2 activ | Hsp70 activator | GalR3 antag | HIF activator | FXN GAA850 act
COc1ccc2[nH]c3c(c2c1)CCN[C@]31C(=O)N(C)c2ccc(Br)cc21 | 0.8 | . | . | . | .
c1ccc(-c2noc(-c3cccnc3)n2)cc1 | 7.9* | 0.4 | -1.4 | 1.0 | 5.6
C[C@H]1[C@@H](C(=O)N2CCCC2)Cc2nc3ccccc3nc2C[C@@H]1c1ccccc1 | -0.6 | . | . | . | .
CCCCOCCCNC(=O)C[C@H]1C(=O)N(Cc2ccc(OC)cc2)C2=CCCC[C@@]21C(=O)OCC | -4.2 | . | . | . | .
CCCC(=O)NC(c1ccc(C)cc1)c1ccc2cccnc2c1O (stereo not given) | . | . | . | 124.8* | -9.7
COC(=O)c1cc(S(=O)(=O)NCc2ccccc2OC)cn1C | -2.6 | . | -9.6 | 71.0* | -0.1
CCCS(=O)(=O)NC(=O)C1(C)CCCN(C(=O)c2nc(C)oc2C)C1 (stereo not given) | . | . | . | . | -2.1
COc1ccc(OCc2cnc(Cl)s2)cc1 | 2.4 | 0.2 | 0.2 | 0.7 | 17.3*
